NALP3 yeast inh: blocks the NALP3 inflammasome reconstituted in yeast; Yeast reconstituted NLRP3/ASC/caspase-1, beta-gal luminescence, 24 h; inhibition, % at 10 µM; 0.39% of 330,000 active;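 active means inhibition of 50% or more; inactive means inhibition below 50%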
tim10-1 inh: inhibits growth of tim10-1 mutant yeast; S. cerevisiae tim10-1 ts strain growth, BacTiter-Glo, 24 h; inhibition, % at 20 µM; 2.2% of 330,000 active; AID 463190;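 active means inhibition of at least 40%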;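 further: mutant grown at 25 °C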
PfHsp90 set2: growth inhibition of yeast expressing Plasmodium Hsp90. S. cerevisiae expressing PfHsp90, BacTiter-Glo ATP, 48 h; yeast lacking PDR1 and PDR3 efflux regulators. inhibition, % at 9.4 µM. 0.32% of 310,000 active. AID 504621;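 active means every replicate shows inhibition above about 80%, whatever the replicate mean, limit read from the data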
TIM10 inh: TIM10 yeast growth inhibition. AID 463195. 1.4% of 330,000 active. inhibition, % at 10 µM. S. cerevisiae TIM10 strain growth, BacTiter-Glo luminescence, 24 h;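 active means inhibition of 40% or more at the single tested concentration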;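 further: wild-type TIM10 isogenic control strain grown at permissive 25 °C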
tim23-1 inh: tim23-1 yeast growth inhibition; S. cerevisiae tim23-1 growth, BacTiter-Glo luminescence, 24 h; inhibition, % at 20 µM; 1.3% of 330,000 active;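 active means growth inhibition of the mutant yeast at or above 50%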;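 further: temperature-sensitive mutant grown at 25 °C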
SKKanGAS inh: SKKanGAS growth inhibition. S. pyogenes SKKanGAS, kanamycin growth, BacTiter-Glo, 6 h. inhibition, % at 7.5 µM. 1.3% of 300,000 active;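 active means mean replicate score, as percent of positive control median, at least 50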;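 further: strain carries kanamycin resistance gene driven by streptokinase promoter and grows in 40 µg/ml kanamycin; loss of luminescence reflects streptokinase promoter inhibition or plain growth inhibition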
tim10-1 conf: tim10-1 yeast growth inhibition, confirmed; S. cerevisiae tim10-1 ts strain growth, BacTiter-Glo, 24 h; inhibition, % at 20 µM; shares compounds with tim10-1 inh; 56% of 7,400 active;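 active means inhibition of yeast growth at or above a set limit in either of two repeat tests at 20 µM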;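 further: tim10-1 mutant grown at permissive 25 °C to find synthetic lethal compounds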
TIM10 conf: confirmation of TIM10 yeast growth inhibitors; 63% of 4,600 active; S. cerevisiae tim10 strain growth, BacTiter-Glo luminescence, 24 h; shares compounds with TIM10 inh; inhibition, % at 10 µM;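 active means inhibition of yeast growth at or above a set limit in either of two replicates at 10 µM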; further: this counterscreen used the strain with wild-type TIM10
tim23-1 conf: confirmation of tim23-1 mutant yeast growth inhibitors | 83% of 4,400 active | AID 463218 | S. cerevisiae tim23-1 growth, BacTiter-Glo luminescence, 24 h | shares compounds with tim23-1 inh | inhibition, % at 20 µM;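 active means inhibition above about 39% in either of two replicate wells at 20 µM, limit read from the data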;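 further: temperature-sensitive tim23-1 mutant grown at 25 °C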
A number is an active result; n = inactive; x = no result shown. The list is not random: actives were taken first. Their share in the collection is about 4.5%.

SMILES	NALP3 yeast inh	tim10-1 inh	PfHsp90 set2	TIM10 inh	tim23-1 inh	SKKanGAS inh	tim10-1 conf	TIM10 conf	tim23-1 conf
CCCC(=O)N1CCN(c2nc3c(OC)ccc(Cl)c3s2)CC1	n	n	n	n	n	n	x	x	x
CNC(=S)N=Nc1c(O)[nH]c2ccccc12	x	x	n	x	x	n	x	x	x
CCOc1cc(/C=C2/C(=O)ON=C2C)ccc1OCc1ccccc1F	n	52	n	n	58	n	n	x	52
CC(=O)/C(N=Nc1cccc(C(F)(F)F)c1)=C(\C)O	n	n	n	n	n	n	x	x	x
CC(=O)N(/N=C/c1ccc(C)cc1)c1nc(CCl)cs1	n	n	n	n	n	n	x	x	x
Cc1nnc(NC(=O)CCn2c(=O)oc3ccc(Cl)cc32)s1	n	n	n	n	n	n	x	x	x
COc1ccc(O)c(-c2cc(-c3ccc(F)cc3)n[nH]2)c1	n	49.1	n	n	62.8	n	n	x	72.4
CCOC(=O)C1=C(CC)Nc2ccccc2N=C1NC(=O)Nc1ccc(Cl)c(Cl)c1	n	79	104	70	76	93	71	n	72
CC1(C(=O)N/N=C/c2ccccc2)CC1(Cl)Cl (centres undefined)	n	n	n	n	n	n	x	x	x
Cc1ccc(CCN2CC(C(=O)NCCCN3CCC(C)CC3)CC2=O)cc1 (centres undefined)	n	n	n	n	n	n	x	x	x
CC(C)CN(C(=O)CCNC(=O)c1ccccc1Cl)C1CCS(=O)(=O)C1 (centres undefined)	n	n	x	n	n	x	x	x	x
COc1ccc(/C(N)=N/OC(=O)c2cccc([N+](=O)[O-])c2C)cc1	n	65.2	n	83.0	71.5	n	53.3	78.2	59.9
C=CCn1c(=O)/c(=C/c2ccc(Cl)cc2)s/c1=C(/C#N)c1nnc2n1CCCCC2	n	57	n	49	63	n	33	44	58
CC(=O)c1cccc(NC(=O)c2ccc([N+](=O)[O-])o2)c1	n	65	n	47	77	n	52	46	72
COCCn1c(C23CC4CC(CC(C4)C2)C3)n[nH]c1=S	n	n	n	n	n	n	x	x	x
CC(C)[C@H](NC(=O)N1CCn2c1nc1ccccc12)C(=O)N[C@H](C(=O)O)c1ccccc1	n	n	n	n	n	n	x	x	x
CCOC(=O)C1CCN(C(=O)CCC(=O)NNc2nc3ccccc3c3nc(C)nn23)CC1	n	n	n	n	n	n	x	x	x
O=C1Nc2ccccc2/C1=C/c1ccc([N+](=O)[O-])cc1	n	56	n	81	74	n	62	81	59
CCOc1cccc(NCc2cc3c(C(C)(C)C)nn(-c4ccccc4)c3[nH]c2=O)c1	n	50	n	42	68	n	42	n	65
O=C(CN1C(=O)c2ccccc2C1=O)Nc1cc(C(=O)O)cc(C(=O)O)c1	n	n	n	n	n	n	x	x	x
O=c1c(Cl)c(Cl)cnn1Cc1nnc(-c2ccccc2Br)o1	n	63	n	44	78	n	67	50	77
O=C(CCNC(=O)C1CCN(S(=O)(=O)c2ccccc2)CC1)NCc1ccncc1	n	n	n	n	n	n	x	x	x

High-throughput results (PubChem)
